Vaccinia Venus: vaccinia inhibition (Venus reporter); Potency, µM (top dose mostly 36.5 µM), for inactives: at the top dose activity change, negative = inhibition, actives largely listed as inhibitors; AID 720580; 0.46% of 330,000 active; Vaccinia virus Venus reporter expression, fluorescence; calls by dose curve; tested in A549 cells; further: potency means the concentration at half of the fitted maximal effect; nearly all actives have a fitted effect of over 30% in size
FMDV inh: foot and mouth disease virus antiviral activity. FMDV antiviral cell-based qHTS. Potency, µM (top dose mostly 57.9 µM), without a hit: at the top dose activity change, negative = inhibition, usual class: inhibitors. 1.2% of 410,000 active; calls by dose curve; tested in HEK293T cells; further: read-out not given here; potency means the concentration at half of the fitted maximal effect; nearly all actives have a fitted effect of over 45% in size
HCMV antiviral: inhibitors of human cytomegalovirus. activity change, negative = inhibition, % at 57.5 µM. HFF cells, HCMV-luciferase reporter, 72 h; hits give low values. AID 1259415. 4.5% of 410,000 active; in the data active means activity change below about -60%; inconclusive means no clear call, values can overlap the other calls; inactive means above about -39%
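Cell-based, HFFs, 1000 cells/well, 16 h 37C; cpds in DMSO + HCMV-luc, MOI 1 PFU/cell; 72 h 37C; OneGlo luminescence after 5 min RT; norm. to buffer vs Salinomycin 10uM.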
Marburg entry inh: blocks Marburg virus binding to or entry into cells | Potency, µM (top dose mostly 37.8 µM), for inactives: at the highest dose activity change, negative = inhibition, most hits filed as inhibitors | 1.8% of 300,000 active | Marburg virus pseudotyped entry inhibition, cell reporter | AID 540276; calls by dose curve; tested in HEK293 cells; further: potency means the concentration at half of the fitted maximal effect
Lassa entry inh: blocks Lassa virus binding to or entry into cells | Potency, µM (top dose mostly 37.9 µM), without a hit: at the highest dose activity change, negative = inhibition, most hits filed as inhibitors | 1.2% of 300,000 active | Lassa virus pseudotype entry inhibition, cell reporter; calls by dose curve; tested in HEK293 cells; further: potency means the concentration at half of the fitted maximal effect; nearly all actives have a fitted effect of over 50% in size
Vaccinia mCherry: vaccinia inhibition (mCherry reporter) | Vaccinia virus mCherry reporter infection, fluorescence | Potency, µM (doses to about 36.5 µM), inactives show at the highest dose activity change, negative = inhibition, actives largely listed as inhibitors | 0.63% of 310,000 active | AID 720579; calls by dose curve; tested in A549 cells; further: potency means the concentration at half of the fitted maximal effect; nearly all actives have a fitted effect of over 35% in size
Starred values were filed as active, the others as inactive; i = inactive; u = inconclusive; x = not tested or not shown; + = active, no number; [ ] = another dose, or the depositor's remark. Most compounds without a hit are left out; they make up all but 6.5% or so of the library. On the % scale 0 is the no-effect control and ±100 the full control effect.

SMILES	Vaccinia Venus	FMDV inh	HCMV antiviral	Marburg entry inh	Lassa entry inh	Vaccinia mCherry
CCCCOc1ccc(CC(=O)N(C)OC)cc1	-14%	x	x	x	x	25%
CCC(=O)NCc1nc(-c2cccc(NC(=O)c3ccc(C)s3)c2)oc1C	-19%	13%	x	x	x	-16%
CC(C)OP(=O)(OC(C)C)C(Nc1ccc(C(=O)O)cc1)c1ccccc1 (configuration not stated)	x	-23%	-34	x	x	x
CC(=O)C1=C(c2ccc(Cl)c(Cl)c2)N(C(C)=O)n2c(nnc2C2CCCCC2)S1	-11%	-14%	33	x	18%[46.1 µM]	-10%
Cn1c(C(=O)NCCc2ccccc2)cc2sc(Cl)cc21	-10%	-12%	89	u	x	-15%
CCCCN(CC)C(=O)CSc1nc2c(sc3ccccc32)c(=O)n1CCc1ccccc1	-6%	-18%	20	x	2%[46.1 µM]	-4%
CCCCOc1ccc(C(=O)OCC(=O)NC2CCCC2)cc1	-8%	-25%	-100*	2%	u	-9%
C[C@@H]1[C@H](c2ccccc2)OCCS(=O)(=O)N1Cc1ccccc1Br	-28%	x	x	x	x	-10%
Cc1ccc(CN2CCN(C3CCN(S(=O)(=O)N(C)C)CC3)C(=O)C2=O)cc1	1%	1%	-1	x	19%[46.1 µM]	-9%
Cc1[nH]n(-c2ncc(-c3ccccc3)s2)c(=O)c1C(c1ccc(Cl)cc1)C(C#N)C#N (configuration not stated)	-13%	20µM*	-2	14%	7%	-19%
CC(=O)N1CCN(C2=Nc3cccc4cccc2c34)CC1	8%	x	-3	-11%	27%	1%
CC(CC(=O)Nc1ccc(Cl)c(S(=O)(=O)N2CCOCC2)c1)c1ccccc1 (configuration not stated)	u	u	-82*	u	-44%	-14%
OC(c1ccccc1)(c1nc(-c2ccc3ccccc3c2)cs1)C(F)(F)F (configuration not stated)	8%	3%	-83*	x	x	-15%
COC(=O)C1=C(C)N(Cc2cccc(C(F)(F)F)c2)C(=NCC2CC2)NC1c1cccc(C(F)(F)F)c1 (configuration not stated)	x	x	-85*	x	x	x
CCN1C(=NCc2ccccc2)N[C@@H](CCc2ccccc2)[C@H](C(=O)OC)[C@H]1C	x	x	x	-18%[14.2 µM]	x	x
Nc1ccc(O)cc1C(=O)OCC(=O)C12CC3CC(CC(C3)C1)C2	1%	-22%	4	28%	11%	x
COc1cc(-c2coc3c(C(=O)NCc4ccc(OC)c(OC)c4)cccc23)ccc1O	u	18µM*	-73*	x	x	16µM*
CN(C)S(=O)(=O)Oc1ccsc1C(=O)Nc1ccccc1Cl	x	-23%	-13	-12%	-8%	x
CCc1ccc(-n2c(C)cc(/C=N/NC(=O)c3ccncc3)c2C)cc1	x	-16%	-79*	x	x	x
O=C(Cc1ccc([N+](=O)[O-])cc1)N1CCN(c2ccc([N+](=O)[O-])cc2)CC1	x	u	-34	x	x	x
CC1CCC(C(C)C)C(OCC(O)CNC(C)(C)C)C1 (configuration not stated)	-20%	-11%	-76*	x	x	-16%
Nc1nonc1-n1nnc(C(=O)N/N=C/c2cccc(Cl)c2)c1-c1cccs1	-19%	-6%	+	22%[46.1 µM]	-3%[46.1 µM]	-6%
Clc1ccc(-c2n[nH]c3c2CCCC3)cc1	1%	42%	-72*	0%[46.1 µM]	16%	i
COc1ccccc1N(CC(=O)Nc1ccc2c(c1)OCO2)S(=O)(=O)c1ccc(C)cc1	-8%	66%	-24	-5%[46.1 µM]	-13%[46.1 µM]	-8%
CSc1ncc(C(=O)Nc2cc(Cl)ccc2C)c(-c2ccccc2)n1	-1%	-22%	u	x	2%[46.1 µM]	-8%
SMILES	Vaccinia Venus	FMDV inh	HCMV antiviral	Marburg entry inh	Lassa entry inh	Vaccinia mCherry
CCOc1ccc(/C=C/c2nc(C#N)c(NCc3ccccc3)o2)cc1	u	u	-93*	-19%[46.1 µM]	-20%[46.1 µM]	u
NC(N)=NC(=O)c1nc(Cl)c(N)nc1N	-24%	-12%	3	-16%	5%	u
CCOc1ccccc1NC(=O)CSc1nc(-c2cccs2)cc(C(F)(F)F)n1	-19%	-12%	-2	1%[46.1 µM]	0%[46.1 µM]	-22%
CC(=O)Nc1ccc(-n2c(C)ccc2C)cc1	x	-4%	-36	x	x	x
Cc1ccc(-n2c(C)cc(/C=C3/C(=O)NC(=O)N(C)C3=O)c2C)cc1	-12%	13%	-5	-1%	10%	-12%
COc1ccc(C(=O)/C=C/c2ccc(N3CCCCC3)c([N+](=O)[O-])c2)c(OC)c1	u	u	-21	4%	u	11µM*

Screening results: PubChem BioAssay, National Center for Advancing Translational Sciences (NCATS)
